Test results reported in PubChem BioAssay AID1863 (Southern Research Specialized Biocontainment Screening …, 2009).
Among all 300,000 compounds or so, about 480 (0.16%) were called active.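 The calls were made as follows: active = inhibition over 29.93%, a cutoff 3 SD above the screen mean, later confirmed by dose response; inconclusive = inhibition over 29.93% but no dose response follow-up; inactive = inhibition at most 29.93% or unconfirmed.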 The list is a sample of the results. Results with a measured potency or affinity are listed apart.

Assay: inhibitors of PhoP regulon expression, primary screen, Salmonella Typhimurium, GFP reporter (AID 1863);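 also: 0% = low Mg2+ inducing control and 100% = high Mg2+ repressing control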
Conditions: S. Typhimurium PhoP-regulated promoter GFP reporter, 4 h; at 50 µM; stronger effect = higher value

inhibition, inactive:
COc1ccc(S(=O)(=O)N2CCCCCC2)cc1N(C)S(=O)(=O)c1ccc(C)cc1 -9.69%
CCCC(=O)N(c1ccc(OCC)cc1)C1C=CS(=O)(=O)C1 (configuration not stated) -5.2%
C[C@@H]1CN(c2c(F)c(N)c3c(=O)c(C(=O)O)cn(C4CC4)c3c2F)C[C@H](C)N1 -7.7%
O=C(O)c1cn(C2CCCCC2)c2ccccc2c1=O -3.48%
COC(=O)C(c1cc(OC)c(O)c(OC)c1)(N1CCNC(C)C1)C(F)(F)F (configuration not stated) 1.17%
CCOC(=O)c1cn(C2CC2)c2c(F)c(F)c(F)cc2c1=O -6.9%
COC(=O)c1ccc(NC(=O)C(OC)c2ccccc2)cc1 (configuration not stated) 5.34%
O=C(NNC(=O)c1ccccc1OCc1ccc(F)cc1)c1ccccc1O 1.71%
COc1cccc(Oc2ccc(S(=O)(=O)N3CCCC3)cc2[N+](=O)[O-])c1 -0.65%
COc1ccc([C@@H]2[C@@H]3C(=O)N(C(C)(C)C)C(=O)[C@@H]3[C@]3(Cc4ccccc4)C(=O)N(c4ccccc4)C(=O)N23)cc1 6.74%
O=C(COc1ccccc1F)NNC(=O)c1ccc2c(=O)n3c(nc2c1)CCC3 -5.21%
CC(CN1CCCCC1)OC(=O)C(C)(c1ccccc1)c1ccccc1 (configuration not stated) -9.7%
O=S(=O)(NCC1CCCO1)c1ccc(S(=O)(=O)N(Cc2ccc(F)cc2)Cc2ccco2)cc1 (configuration not stated) 2.4%
CCCC(=O)Nc1c2c(nc3ccccc13)N(c1ccccc1)CC2 -4.18%
CCN(CCCCN1C(=O)c2ccccc2C1=O)c1ccc2c(c1)C(=O)N(C)C2=O -8.03%
COc1ccc(-c2cc3ccccc3n2CC(O)Cn2nc(C)cc2C)cc1 (configuration not stated) 1.53%
O=C(O)c1cn(-c2ccc(N3CCCC3)c(F)c2)c2c(F)c(F)c(F)cc2c1=O -6.63%
O=C(O)c1cn(-c2ccc(F)cc2)c2cc(Cl)c(F)cc2c1=O 5.58%
O=C(/C=C/c1ccc([N+](=O)[O-])cc1)NCCc1ccccc1 6.48%
O=c1cc(N2CCN(c3ccccc3F)CC2)[nH]c(=O)n1-c1ccc(Br)cc1 -3.95%
Cc1sc2ncnc(N/N=C/c3ccc(O)cc3)c2c1C 11.1%
C/C(=N\Nc1ncc(Cl)cc1Cl)c1ccccn1 9.66%
Cc1sc2ncnc(Nc3ccccc3)c2c1C 8.39%
Cc1sc2ncnc(N/N=C/c3cccc(O)c3)c2c1C -0.11%
C=CCN(c1ccc(C(=O)NCCCn2ccnc2)cc1)S(C)(=O)=O 0.81%
Cc1ccc2c(=O)c(C(=O)c3ccc(F)cc3)cn(CC(=O)NCc3ccco3)c2n1 -4.56%
CCOC(=O)c1c(NC(=O)COC(=O)c2ccccn2)sc(C(=O)N(C)C)c1C 2.57%
C/C(=N\NC(=O)c1cc(Br)ccc1O)c1ccccn1 3.69%
C/C(=N\NC(=O)c1ccccc1Cl)c1ccccn1 5.97%
COc1ccc(CC(=S)NCCc2ccccc2)cc1 -4.36%
O=C(NC1CCCC1)C(c1ccccn1)N(Cc1ccc(F)cc1)C(=O)c1csnn1 (configuration not stated) 0.43%
CCCCCCSc1cc(-c2nc3ccc(Cl)cn3c2NCCCC)ccc1OC -3.84%
CC(=O)Oc1ccc(OC(C)=O)c(SCCCCCCl)c1 -1.06%
CCCCn1nnnc1NCc1cc(OC)c(OC)cc1OC 35.9%
COc1cc2ccc3c(CCN(C)C)cc(OC)c(OC)c3c2cc1OC -2.35%
O=C(Nc1ccc(S(=O)(=O)N2CCc3ccccc3C2)cc1)C1CCCO1 (configuration not stated) 13.2%
CCCCCn1c(CCNC(=O)c2cccs2)nc2ccccc21 11.2%
COc1ccccc1C(=O)OCc1ccc2sc(C)nc2c1 5.75%
C=CCNc1nc(Cl)nc(Nc2ccc([N+](=O)[O-])cc2)n1 13.8%
CC(C)c1cc(=O)n2[nH]c(SCc3ccccc3Cl)nc2n1 -7.54%
CCCOc1ccc(C(=O)NCCC(=O)NCCCC(=O)O)cc1 8.01%
CN(C)C/C(Cl)=C(\Cl)c1ccccc1 4.69%
CC(C)N1CCc2c(sc(NC(=O)c3ccc([N+](=O)[O-])o3)c2C(N)=O)C1 18%
NC(=O)c1c(NC(=O)c2ccc([N+](=O)[O-])o2)sc2c1CCCC2 -3.86%
CN1CCc2c(sc(NC(=O)c3ccco3)c2C(N)=O)C1 -4.37%
COC(=O)c1c(NC(=O)c2ccco2)sc2c1CCN(C(C)C)C2 3.8%
CC(C)(C)c1ccc(C(=O)N2CCN(C(=O)c3ccco3)CC2)cc1 1.4%
Cc1nn(-c2ccccc2)c(N2CCCC2)c1C=O -1.38%
O=S(=O)(c1ccccc1)c1nc(-c2ccco2)oc1NCCCn1ccnc1 5.16%
CC(C)N(C(=O)COC(=O)[C@@H]1CC(O)CN1S(=O)(=O)c1ccc(C(C)(C)C)cc1)C(C)C (some centres not stated) 0.76%
CC(=O)C[C@H]1c2cc(C(F)(F)F)ccc2S(=O)(=O)N1c1ccc(N(C)C)cc1 -9.83%
Cc1c(N2C(=O)c3ccc(Br)cc3C2=O)c(=O)n(-c2ccccc2)n1C 2.78%
C=CCNC(=S)N1CCN(c2ncc3c(=O)c(C(=O)O)cn(CC)c3n2)CC1 14%
CCCCCCCCC(=O)N1CCN(c2cc3c(cc2F)c(=O)c(C(=O)O)cn3CC)CC1 1.94%
CCCCCCn1cc(C(=O)O)c(=O)c2cc(F)c(N3CCN(C(=O)OCC)CC3)cc21 5.63%
CCCCCCCC(=O)N1CCN(c2cc3c(cc2F)c(=O)c(C(=O)O)cn3CC)CC1 9.66%
CCn1cc(C(=O)O)c(=O)c2cnc(N3CCN(C(=S)Nc4ccccc4)CC3)nc21 5.11%
CCOC(=O)c1cn(CC)c2cc(N3CCN(C)CC3)c(F)cc2c1=O 0.76%
O=C(N/N=C1\CC2CC=CC12)c1ccccc1Cl (configuration not stated) -4.57%
CC1(C)C(=O)Nc2ccccc2N1C(=O)c1ccc([N+](=O)[O-])cc1 7.48%
CCS(=O)(=O)N1CCCC(C(=O)NCC2CCCO2)C1 (configuration not stated) 9.13%
COCCn1c(SCc2nnc(-c3ccccc3)o2)nc2sc3c(c2c1=O)CCC3 1.92%
O=C(NCc1cccnc1)/C(=C/c1ccco1)NC(=O)c1ccccc1 -2.07%
CCOc1ccc(C(=O)OCC(=O)NCCCc2ccccc2)cc1 -6.34%
COCCN1C=C2C(=O)C(C)(OC(=O)C3CCCC3)C(=O)C(c3ccccc3)=C2C=C1CCCC(=O)OC (configuration not stated) 0.275%
O=C(c1ccc(NS(=O)(=O)c2ccc3c(c2)OCCO3)cc1)N1CCCCC1 -6.01%
Cn1cc(S(=O)(=O)NC2CCCCC2)c(=O)n(C)c1=O -6.38%
Cc1cc(C)nc(/N=C(\N)N(Cc2ccccc2)Cc2ccccc2)n1 -3.9%
COc1ccc(/C=N/NS(=O)(=O)c2ccc(C)cc2)cc1OC(=O)c1ccccc1 -3.56%
O=C(O)c1cn(C2CC2)c2cc(N3CCN(S(=O)(=O)c4ccc5c(c4)OCCO5)CC3)c(F)cc2c1=O 28.5%
CCCCCCn1cc(C(=O)O)c(=O)c2cc(F)c(N3CCN(C)CC3)cc21 -2.32%
CCN(C(=O)COC(=O)c1ccc(C)c(S(=O)(=O)N2CCCCC2)c1)C1CCS(=O)(=O)C1 (configuration not stated) -0.22%
CC(Oc1ccccc1)C(=O)N=C1SC2CS(=O)(=O)CC2N1c1cccc(F)c1 (configuration not stated) -0.94%
COc1ccc(S(=O)(=O)N(C)c2ccc(C(=O)NCC3CCCO3)cc2)cc1 (configuration not stated) 15.5%
CN(C)NC1CC(=O)N(c2ccccc2)C1=O (configuration not stated) -0.29%
CCOP(=O)(OCC)C(C)(C)NC(=O)c1cc([N+](=O)[O-])cc([N+](=O)[O-])c1 -1.13%
O=C1C(O)=C(O)C(=O)c2ccccc21 9.48%
O=C1Nc2ccccc2C1=O 6.44%
COC(=O)C1=C(SC)N(c2ccccc2)C(c2ccccc2)CC1=O (configuration not stated) 11.8%
CCCCCCCCCCCCCCCC[n+]1ccc(C(N)=O)cc1 20.5%
NC(=O)C[n+]1ccc(/C=N/O)cc1 -4.29%
CCS(=O)(=O)N1CCCC(C(=O)NCCCOC)C1 (configuration not stated) -8.48%
CC1(N(O)/C=C2\C=CC=CC2=O)CCCCC1=O (configuration not stated) -4.1%
COC(=O)CCC(=O)Nc1ccccc1C(N)=O 15.3%
CN(C)S(=O)(=O)c1cccc(NC(=S)N/N=C/c2ccc(O)c(O)c2O)c1 -0.51%
COc1ccc(O)c(/C=N/NC(=S)Nc2cccc(S(=O)(=O)N(C)C)c2)c1 22.2%
Cc1ccc(Nc2nc(N)c([N+](=O)[O-])c(NCc3ccccc3)n2)cc1 -2.58%
Nc1ccc2c(c1)C(=O)c1ccccc1C2=O 8.76%
O=C1C(=O)c2ccc(-c3ccccc3)cc2-c2ccccc21 -10.4%
CC(=O)Nc1ccc(S(=O)(=O)N2C(C)CCCC2C)cc1 (configuration not stated) 11.1%
COc1ccc(/C=N/NC(=O)Cn2nnc3ccccc32)cc1OC -6.81%
COc1cc(/C=N/NC(=O)Cn2nnc3ccccc32)ccc1O -5.12%
